Measured values taken from PubChem BioAssay AID1159580 (chemical genetic matrix, 2015).
Values joined by “and” are separate entries in the source; they are usually repeats but may differ in a detail not shown here. Equal entries are not always repeated. Out of some 5,500 compounds screened, about 2,000 (36%) were called active. Not shown: some 18% with an inconclusive outcome. No stated cut-off is given here; in the data, active means normalized growth mostly below about 0.91 (no sharp cut-off); inconclusive means no clear call, values can overlap the other calls; inactive means mostly above about 0.92. The list shows a part of the results.

Experiment: chemical genetic growth profiling, strain panel (AID 1159580);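 further: tested at 20 µM; growth read once vehicle control cultures reached saturation at 30 °C; 1 = growth at the plate median or of vehicle wells; lower values mean less growth of the strain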
Conditions: S. cerevisiae deletion strains, growth OD

Measured: normalized growth

CN1CCC(=C2c3ccccc3CC(=O)c3sccc32)CC1
inactive: locus YAL013W, strain DEP1, hits give low values 1.01 | locus YAL021C, strain ccr4, hits give low values 0.985 | locus YAL026C, strain drs2, hits give low values 0.981 | locus YAL030W, strain snc1, hits give low values 0.975 | locus YAL040C, strain CLN3, hits give low values 0.992 | locus YBL061C, strain skt5, hits give low values 0.981 | locus YBR009C, strain hhf1, hits give low values 1.02 | locus YBR021W, strain FUR4, hits give low values 1.01 | locus YBR023C, strain chs3, hits give low values 0.986 | locus YBR171W, strain sec66, hits give low values 0.964 | locus YBR229C, strain ROT2, hits give low values 0.999 | locus YBR231C, strain swc5, hits give low values 0.964 | locus YBR279W, strain paf1, hits give low values 0.994 | locus YCL011C, strain gbp2, hits give low values 0.989 | locus YCL016C, strain dcc1, hits give low values 1.04 | locus YCL029C, strain bik1, hits give low values 1.02 | locus YCL061C, strain MRC1 (second series), hits give low values 1 | locus YCL069W, strain vba3, hits give low values 0.983 | locus YCR088W, strain abp1, hits give low values 0.973 | locus YDL005C, strain med2, hits give low values 0.991 | locus YDL035C, strain GPR1, hits give low values 1.02 | locus YDL040C, strain nat1, hits give low values 0.984 | locus YDL074C, strain BRE1, hits give low values 1.02 | locus YDL101C, strain DUN1, hits give low values 1.02 | locus YDL134C, strain PPH21, hits give low values 1.01 | locus YDL185W, strain tfp1, hits give low values 1.01 | locus YDL192W, strain arf1, hits give low values 1.01 | locus YDR001C, strain nth1, hits give low values 0.957 | locus YDR069C, strain doa4, hits give low values 0.954 | locus YDR101C, strain arx1, hits give low values 1.01 | locus YDR137W, strain rgp1, hits give low values 0.974 | locus YDR150W, strain NUM1, hits give low values 1 | locus YDR159W, strain sac3, hits give low values 1.03 | locus YDR162C, strain NBP2, hits give low values 1.01 | locus YDR195W, strain ref2 0.895 | locus YDR297W, strain sur2, hits give low values 0.982 | locus YDR318W, strain mcm21, hits give low values 1.02 | locus YDR334W, strain swr1, hits give low values 0.928 | locus YDR335W, strain msn5, hits give low values 0.977 | locus YDR363W, strain ESC2, hits give low values 0.985 | locus YDR388W, hits give low values 1.01 | locus YDR392W, strain spt3, hits give low values 1.04 | locus YDR502C, strain sam2, hits give low values 1.01 | locus YEL003W, strain gim4, hits give low values 0.986 | locus YEL037C, strain rad23, hits give low values 0.99 | locus YEL061C, strain CIN8 (second series), hits give low values 0.966 | locus YEL061C, strain CIN8, hits give low values 1.01 | locus YER002W, strain NOP16, hits give low values 0.993 | locus YER015W, strain faa2, hits give low values 1.01 | locus YER016W, strain bim1, hits give low values 1 | locus YER110C, hits give low values 1.01 | locus YER111C, strain swi4, hits give low values 0.972 | locus YER155C, strain BEM2 (second series), hits give low values 0.927 | locus YER155C, strain BEM2, hits give low values 1 | locus YER167W, strain BCK2, hits give low values 1 | locus YFR010W, strain ubp6, hits give low values 0.958 | locus YGL078C, strain dbp3, hits give low values 1.01 | locus YGL086W, strain mad1, hits give low values 0.994 | locus YGL167C, strain pmr1, hits give low values 0.964 | locus YGL173C, strain kem1, hits give low values 0.984 | locus YGL227W, strain vid30, hits give low values 0.984 | locus YGL240W, strain doc1, hits give low values 0.957 | locus YGL248W, strain PDE1, hits give low values 1.01 | locus YGL253W, strain hxk2, hits give low values 1 | locus YGR078C, strain PAC10, hits give low values 1.01 | locus YGR135W, strain pre9, hits give low values 1 | locus YGR229C, strain SMI1, hits give low values 0.999 and 0.99 | locus YGR252W, strain gcn5, hits give low values 0.962 | locus YHR013C, strain ard1, hits give low values 0.971 | locus YHR027C, strain rpn1, hits give low values 0.992 | locus YHR030C, strain SLT2, hits give low values 1.01 and 1.04 | locus YHR079C, strain IRE1 (second series), hits give low values 1.02 | locus YHR079C, strain IRE1, hits give low values 1.03 | locus YHR094C, strain hxt1, hits give low values 1.01 | locus YHR129C, strain ARP1, hits give low values 1 | locus YHR142W, strain chs7, hits give low values 0.99 | locus YHR200W, strain rpn10, hits give low values 1.02 | locus YIL066C, strain RNR3, hits give low values 1.01 | locus YIL073C, strain SPO22, hits give low values 1.06 | locus YIL125W, strain kgd1, hits give low values 0.998 | locus YIR030C, strain dcg1, hits give low values 1.01 | locus YJL092W, strain hpr5, hits give low values 0.977 | locus YJL095W, strain BCK1 (second series), hits give low values 0.973 | locus YJL095W, strain BCK1, hits give low values 1.02 | locus YJL115W, strain asf1, hits give low values 0.953 | locus YJL129C, strain trk1, hits give low values 0.969 | locus YJL134W, strain LCB3, hits give low values 1.01 | locus YJL154C, strain vps35, hits give low values 0.968 | locus YJL164C, strain tpk1, hits give low values 1.02 | locus YJL166W, strain qcr8, hits give low values 0.95 | locus YJL168C, strain set2, hits give low values 1.01 | locus YJL187C, strain SWE1 (second series), hits give low values 1.02 | locus YJR043C, strain POL32, hits give low values 1.02 | locus YJR066W, strain TOR1, hits give low values 0.989 | locus YJR075W, strain HOC1, hits give low values 1.01
